PubChem BioAssay (NCATS)
Records with an inconclusive call do not appear. Activity calls are given as the source filed them. The call rests on the fitted dose curve; in most records, active means well fitted curve in the direction sought with a large enough effect; inconclusive means small, poorly fitted or top-dose-only effect, or another doubt; inactive means no such curve, though single readings can be large; an effect the other way counts as inactive or inconclusive.

Legend:
[1] = Cellular Toxicity (caspase-3) NIH 3T3 (AID 666);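 further: caspase signal read after 16 h compound exposure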
Outline: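 Caspase-Glo 3/7 luminescence reported caspase activation in 1000 NIH 3T3 cells/well after 16 h compound exposure at 37 C. DMSO set basal and 100 uM tamoxifen set 100% stimulation; concentration-response modeled with the Hill equation for AC50.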

[2] = Cellular Toxicity (caspase-3) Renal Proximal Tubule (AID 667);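 further: cells exposed to compound for 16 hours at 37 °C before detection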
Outline: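 Primary rat proximal tubule cells, 1000/well, 5 h plating at 37 °C, then compound 16 h at 37 °C. Caspase-Glo 3/7 reagent, 1 h RT, luminescence. Normalized to DMSO (basal) and 10 uM staurosporine (100%); Hill-fit AC50.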

[3] = molecular target: Cytochrome P450 3A4 (Homo sapiens) (UniProt P08684); test: qHTS Assay for Inhibitors and Substrates of Cytochrome P450 3A4 (AID 884); further: series mostly up to about 57 µM; nearly all actives have a fitted effect of over 50% in size
Outline: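 Luminescent readout of luciferin produced by CYP3A4 (20 nM) dealkylation of Luciferin-PPXE, 25 uM (its KM). NADPH-driven reaction ran 60 min at RT after 10 min compound preincubation; data scaled to 57 uM ketoconazole as 100% inhibition.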

[4] = Cell Viability - LYMP2-001 (AID 921); further: series mostly up to about 92 µM; nearly all actives have a fitted effect of over 70% in size
Outline: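 Human lymphoblastoid cells (Coriell), 2500 per well, were preincubated 5 hr at 37 C, then exposed to compounds in complete medium for 24 hr at 37 C. Cellular ATP was read by CellTiter-Glo luminescence; AC50 from Hill fits of concentration-response data.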

[5] = MultiTox-Fluor Cytotoxicity Assay - LYMP1-001 - Dead Cells (AID 946)
Outline: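 LYMP1-001 lymphoblastoid cells (2500/well) treated 16 h at 37 C. Dead-cell protease cleavage of bis-AAF-R110 read at Ex/Em 485/520. Normalized to DMSO and 15 uM tetraoctylammonium bromide; AC50 from Hill fits.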

[6] = MultiTox-Fluor Cytotoxicity Assay - LYMP1-001 - Live Cells (AID 947)
[7] = Cell Viability - LYMP1-002 - Assay at 16 hr (AID 948)
Outline: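 Human lymphoblastoid cells (LYMP1-002), 2500/well, were preincubated 5 hr at 37 C, then exposed to compounds for 16 hr at 37 C in complete medium. Cellular ATP was read by CellTiter-Glo luminescence after 30 min at room temperature; AC50 from Hill fits.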

[8] = MultiTox-Fluor Cytotoxicity Assay - LYMP1-002 - Live Cells (AID 955)
Outline: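 After 16 h compound exposure at 37 C, live LYMP1-002 lymphoblastoid cells (2500/well) were quantified by cleavage of cell-permeant GF-AFC substrate, read at 405/510 nm after 60 min. Concentration-response fitted with Hill equation for AC50.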

[9] = MultiTox-Fluor Cytotoxicity Assay - LYMP1-003 - Dead Cells (AID 961); further: nearly all actives have a fitted effect of over 70% in size
Outline: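 LYMP1-003 human lymphoblastoid cells (2500/well) exposed to compound 16 h at 37 C in complete medium; dead-cell protease read with bis-AAF-R110 fluorescence (Ex/Em 485/520) after 60 min at room temperature. Normalized to DMSO and 15 uM tetraoctylammonium bromide; AC50 from Hill fit.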

[10] = MultiTox-Fluor Cytotoxicity Assay - LYMP1-003 - Live Cells (AID 962);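 further: cytotoxic hits lower the live-cell protease signal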
Outline: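 Live-cell protease activity (GF-AFC substrate, 405/510 nm, 60 min at room temperature) after 16 h, 37 C compound exposure of human lymphoblastoid LYMP1-003 cells; concentration-response fitted to the Hill equation for AC50.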

[11] = Cell Viability - LYMP1-003 - Assay at 24 hr (AID 963)
Outline: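 Concentration-response qHTS: ATP loss measured by CellTiter-Glo luminescence after 24 h compound exposure at 37 C. Cells were LYMP1-003 human lymphoblastoid, 2500 per well. AC50 derived via standard Hill equation modeling.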

[12] = Cell Viability - LYMP1-003 - Assay at 40 hr (AID 964); further: series mostly up to about 92 µM; nearly all actives have a fitted effect of over 60% in size
Outline: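 Viability is taken as cellular ATP, read by CellTiter-Glo luminescence after 40 h of compound exposure at 37 C. Cells: human lymphoblastoid line LYMP1-003 at 2500/well; AC50 values derived by Hill-equation fitting of concentration-response data.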

[13] = Cell Viability - LYMP2-003 (AID 965);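 further: cells exposed to compounds for 24 h before reading; nearly all actives have a fitted effect of over 50% in size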
Outline: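 Human lymphoblastoid cells (2500/well) were pre-incubated 5 hr at 37 C, then exposed to compounds over a concentration range for 24 hr at 37 C. Intracellular ATP was read by CellTiter-Glo luminescence; AC50 came from Hill-equation fits.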

[14] = Cell Viability - LYMP2-004 (AID 966); further: nearly all actives have a fitted effect of over 65% in size
Outline: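 AC50 values come from Hill modelling of concentration-dependent loss of intracellular ATP, measured by CellTiter-Glo luminescence. Human LYMP2-004 lymphoblastoid cells (2500/well) were exposed to compound for 24 h at 37 C.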

[15] = Cell Viability - LYMP2-005 (AID 967); further: series mostly up to about 92 µM
Outline: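 CellTiter-Glo luminescence (cellular ATP) read-out; LYMP2-005 lymphoblastoid cells, 2500/well, 5 h pre-incubation, then 24 h compound exposure at 37 C in complete medium. Tetraoctylammonium bromide positive control; AC50 by standard Hill fit.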

[16] = Cell Viability - LYMP2-009 (AID 968); further: series mostly up to about 92 µM; nearly all actives have a fitted effect of over 55% in size
[17] = Cell Viability - LYMP2-011 (AID 969); further: nearly all actives have a fitted effect of over 60% in size
Outline: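 Cytotoxicity qHTS with ATP content as read-out: lymphoblastoid cells (2500/well) exposed to compound for 24 h at 37 C, then luciferase luminescence measured. Concentration-response data fitted with the standard Hill equation to give AC50.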

[18] = Cell Viability - LYMP2-013 (AID 970); further: series mostly up to about 92 µM; nearly all actives have a fitted effect of over 55% in size
Outline: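 qHTS cytotoxicity: ATP-dependent luminescence (CellTiter-Glo, 30 min room temperature) read after 24 h compound exposure at 37 C of 2500 LYMP2-013 lymphoblastoid cells per well. Concentration-response fitted with Hill equation to give AC50.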

[19] = Cell Viability - LYMP2-015 (AID 971); further: nearly all actives have a fitted effect of over 55% in size
Outline: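 Cytotoxicity readout: decrease in intracellular ATP (CellTiter-Glo luminescence) in 2500 LYMP2-015 lymphoblastoid cells/well after 24 h compound exposure at 37 C. Concentration-response data fitted with the standard Hill equation to give AC50.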

[20] = Cell Viability - LYMP2-017 (AID 972); further: series mostly up to about 92 µM; nearly all actives have a fitted effect of over 55% in size
Outline: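 CellTiter-Glo luminescence (cellular ATP, 30 min RT) measured cytotoxicity after 24 hr compound treatment at 37 C. Cells were a human lymphoblastoid line, LYMP2-017, plated at 2500/well and incubated 5 hr first; concentration-response fitted with Hill equation for AC50.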

[21] = Cell Viability - LYMP2-019 (AID 973); further: nearly all actives have a fitted effect of over 55% in size
Outline: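 AC50 values come from Hill-equation fits of luminescent intracellular ATP (CellTiter-Glo, 30 min, room temperature) following 24 h compound exposure at 37 C. Cells: LYMP2-019 lymphoblastoid line, 2500 per well, in complete culture medium.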

[22] = Cell Viability - LYMP2-021 (AID 974); further: nearly all actives have a fitted effect of over 55% in size
Outline: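 AC50 values come from Hill-equation fits to CellTiter-Glo luminescence (ATP content), read after 24 hour compound exposure at 37 C of 2500 LYMP2-021 lymphoblastoid cells/well; tetraoctylammonium bromide as positive control.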

[23] = Cell Viability - LYMP2-023 (AID 975)
Outline: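 Intracellular ATP, read by CellTiter-Glo luminescence, reports viability after 24 hr compound exposure at 37 C. 2500 lymphoblastoid cells/well (LYMP2-023) seeded 5 hr beforehand; Hill fits give AC50; positive control tetraoctylammonium bromide.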

Measured: Potency

Sequence of Cytochrome P450 3A4 (Homo sapiens) (P08684 whole entry, looked up): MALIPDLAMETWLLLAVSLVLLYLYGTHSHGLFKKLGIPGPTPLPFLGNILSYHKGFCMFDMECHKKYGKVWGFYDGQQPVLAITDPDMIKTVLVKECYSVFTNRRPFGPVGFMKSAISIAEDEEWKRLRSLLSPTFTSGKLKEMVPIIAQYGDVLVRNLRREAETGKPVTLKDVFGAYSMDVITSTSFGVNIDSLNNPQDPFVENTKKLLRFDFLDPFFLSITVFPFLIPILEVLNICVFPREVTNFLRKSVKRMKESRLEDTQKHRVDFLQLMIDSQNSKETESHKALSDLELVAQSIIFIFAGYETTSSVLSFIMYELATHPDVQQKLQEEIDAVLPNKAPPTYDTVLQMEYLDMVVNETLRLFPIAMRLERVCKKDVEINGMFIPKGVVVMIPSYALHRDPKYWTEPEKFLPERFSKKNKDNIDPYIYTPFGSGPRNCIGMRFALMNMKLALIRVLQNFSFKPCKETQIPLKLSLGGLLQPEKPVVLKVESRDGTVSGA

CC12CCC(CC1=O)C2(C)C (stereo not drawn)
inactive: all assays above
